From PubChem BioAssay (NCI)
Compounds without any hit were thinned out: in the full panel of roughly 83,000, 20% have a hit.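 Treatment: one concentration, 48 hours, 96-well format. Scoring: percent growth, with anything below 10 considered active.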 The source made the active and inactive calls.

test system: MCF7 breast; assay: NCI-60 one-dose screen, 48 h (100 = growth as untreated, 0 = no growth, -100 = all killed); conditions: 10 µM unless noted

For `COc1cc([N+](=O)[O-])c2ncccc2c1O`, which growth is on record?
Its growth is 49% (inactive).

For `Brc1ccc(-c2[nH]ncc2-c2c[nH]c3ccccc23)cc1`, which growth is on record?
Its growth is 66.8% (inactive).

Which growth does the source give for `COc1ccc(C2C(C#N)=C(N)Oc3c2ccc2ccccc32)cc1` (stereo not drawn) here?
The growth was 13.2% (inactive).

How did the growth turn out when `CNc1ccc(Br)c2c1C(=O)c1ccccc1C2=O` was run?
The growth was 72.4% (inactive).

`c1cc2[nH]ncc2cc1-c1nc2ccc3[nH]ncc3c2c2c1CCC2` was tested. Which growth did it give?
The growth was 32% (inactive).

How did the growth turn out when `O=C(Nc1ccncc1)C(=O)c1cn(S(=O)(=O)c2ccccc2F)c2ccccc12` was run?
Its growth is 21.5% (inactive).

`O=C1/C(=C/c2ccc([N+](=O)[O-])cc2)CN(C(=O)CCN2CCC(=NO)CC2)C/C1=C\c1ccc([N+](=O)[O-])cc1` was tested. Which growth did it give?
The growth was -55.4% (active).

`O=C(O)COc1ccc(-c2cssc2=S)cc1` was tested. Which growth did it give?
The growth was 93.2% (inactive).

With `N=C(N)c1ccc(-c2ccc(-c3ccc4ccccc4c3)s2)cc1` as the compound, how does the growth read?
The growth was 67.9% (inactive).

Which growth does the source give for `CC(=O)OC[C@]12CC[C@H]3[C@@H](C[C@H]4O[C@]45CC=CC(=O)[C@]35C)[C@]1(O)CC[C@@]2(O)[C@@](C)(O)C1CC(C)=C(C)C(=O)O1` (stereo partly drawn) here?
The growth was -27% (active).

For `Cc1ccc(-c2cc3nc(-c4ccccc4)nc(C(Cl)Cl)n3n2)cc1`, which growth is on record?
Its growth is -10.7% (active).

How did the growth turn out when `CCN(CC)c1ccc(N=O)cc1` was run?
Its growth is 51.8% (inactive).

For `Oc1ccccc1/C=N/NC(=S)NC1CC2C=CC1C2` (stereo not drawn), which growth is on record?
The growth was 80.7% (inactive).

With `CCCCCCCCCCCC(=O)NCCC[N+](C)(C)CC(=O)[O-]` as the compound, how does the growth read?
Its growth is 99.8% (inactive).

For `Cc1ccc(C(=O)C2=Cc3cc4ccccc4n3Cc3cnnn32)cc1`, which growth is on record?
Its growth is 90.9% (inactive).

Which growth does the source give for `O=[N+]([O-])c1cccc(-c2nc3sccn3c2-c2ccnc(NCCCNS(=O)(=O)c3ccc(Cl)cc3)n2)c1` here?
Its growth is 33.2% (inactive).

Which growth does the source give for `CCCCCCCCCCCCNC(=O)[C@H]1CSC(c2cc(Br)cs2)N1` (stereo partly drawn) here?
The growth was 49% (inactive).

With `NC(=O)CCCN1C/C(=C\c2ccccc2)C(=O)c2ccccc21` as the compound, how does the growth read?
Its growth is 96.7% (inactive).

For `CCCCCCCCC(C)OC(=O)c1nn(C(C)=O)c2ccccc12` (stereo not drawn), which growth is on record?
Its growth is 90.1% (inactive).

With `O=C(CSC1CCc2ccccc21)N/N=C/c1ccccc1O` (stereo not drawn) as the compound, how does the growth read?
Its growth is 19.2% (inactive).

`C=C1c2nc3ccccc3n2C=C(c2ccc(Cl)cc2)N1Cc1ccccc1` was tested. Which growth did it give?
Its growth is 63% (inactive).

How did the growth turn out when `COc1ccc2[nH]c(C(=O)OCc3ccc4c(Cl)cc(Cl)c(O)c4n3)cc2c1` was run?
The growth was -21.3% (active).

For `C=C[C@@H]1C[C@@H]2Cc3cc(F)ccc3N1O2`, which growth is on record?
The growth was 100% (inactive).

For `C=CCSc1n[nH]c(-c2cccs2)n1`, which growth is on record?
The growth was 101% (inactive).

For `NC(=N\N=C/c1ccc(O)cc1)/C(N)=N\N=C/c1ccc(O)cc1`, which growth is on record?
The growth was 66.4% (inactive).

With `C=C[C@@H]1C[C@H](O)Cc2cc(F)ccc2N1` as the compound, how does the growth read?
Its growth is 107% (inactive).

For `COc1ccc(-c2cnoc2-c2ccc(OC)cc2O)cc1`, which growth is on record?
Its growth is 19.6% (inactive).

Which growth does the source give for `CN(C)c1oc(C2OC2c2ccccc2)nc1C#N` (stereo not drawn) here?
Its growth is 90.5% (inactive).

How did the growth turn out when `ClC(Cl)c1nc(-c2cccnc2)n2nc(-c3ccccc3)cc2n1` was run?
Its growth is 50.6% (inactive).

`COc1cc(-c2nn(-c3cccc(NC(=O)Nc4cccc(C(F)(F)F)c4)c3)cc2-c2ccncc2)ccc1Cl` was tested. Which growth did it give?
The growth was -6.3% (active).

With `CCN(CC)CCOc1ccc(/C(=C(/C)c2ccccc2)c2ccc(OC(C)=O)cc2)cc1` as the compound, how does the growth read?
The growth was 41.7% (inactive).

`O=C(/C=C/c1cc(-c2ccc3c(c2)OCO3)n[nH]1)c1ccc2c(c1)OCO2` was tested. Which growth did it give?
Its growth is 84.8% (inactive).

How did the growth turn out when `S=C(S)NCCc1c[nH]c2ccccc12` was run?
Its growth is 94.4% (inactive).

`c1ccc(Nc2nc(Nc3ccccc3)nc(Nc3ccccc3)n2)cc1` was tested. Which growth did it give?
Its growth is 65% (inactive).

For `C=C1CCC2C3(C)COC(c4c(OC)cccc4OC)OC3CCC2(C)C1C/C=C1/C(=O)OCC1O` (stereo not drawn), which growth is on record?
Its growth is 27.8% (inactive).

Which growth does the source give for `Cc1cc(N/N=C/c2nc(-c3ccccc3)oc2C)c2cc(Cl)ccc2n1` here?
The growth was -71.9% (active).

How did the growth turn out when `Nc1cccc(-c2nc3sccn3c2-c2ccnc(NCCCNS(=O)(=O)c3cccc4ccccc34)n2)c1` was run?
Its growth is 25.2% (inactive).

For `CCOC(=O)c1c(NS(=O)(=O)c2ccc(C)cc2)sc2c1CCC1(C2)OCCO1`, which growth is on record?
Its growth is 93.2% (inactive).

`COc1ccc(Nc2ncccc2C(=O)NCc2cn(Cc3cccc(Oc4ccccc4)c3)nn2)cc1` was tested. Which growth did it give?
The growth was 20% (inactive).

test system: HCT-116 colon; assay: as above; conditions: 10 µM unless noted

`COc1cc([N+](=O)[O-])c2ncccc2c1O` was tested. Which growth did it give?
Its growth is 76.7% (inactive).

With `Brc1ccc(-c2[nH]ncc2-c2c[nH]c3ccccc23)cc1` as the compound, how does the growth read?
The growth was 98.4% (inactive).

`COc1ccc(C2C(C#N)=C(N)Oc3c2ccc2ccccc32)cc1` (stereo not drawn) was tested. Which growth did it give?
The growth was 23.5% (inactive).

With `CNc1ccc(Br)c2c1C(=O)c1ccccc1C2=O` as the compound, how does the growth read?
Its growth is 96.6% (inactive).

For `c1cc2[nH]ncc2cc1-c1nc2ccc3[nH]ncc3c2c2c1CCC2`, which growth is on record?
The growth was 16.9% (inactive).

How did the growth turn out when `O=C(Nc1ccncc1)C(=O)c1cn(S(=O)(=O)c2ccccc2F)c2ccccc12` was run?
The growth was 20.4% (inactive).

`O=C1/C(=C/c2ccc([N+](=O)[O-])cc2)CN(C(=O)CCN2CCC(=NO)CC2)C/C1=C\c1ccc([N+](=O)[O-])cc1` was tested. Which growth did it give?
Its growth is -67.4% (active).

How did the growth turn out when `O=C(O)COc1ccc(-c2cssc2=S)cc1` was run?
The growth was 109% (inactive).

`N=C(N)c1ccc(-c2ccc(-c3ccc4ccccc4c3)s2)cc1` was tested. Which growth did it give?
Its growth is 78.6% (inactive).

`CC(=O)OC[C@]12CC[C@H]3[C@@H](C[C@H]4O[C@]45CC=CC(=O)[C@]35C)[C@]1(O)CC[C@@]2(O)[C@@](C)(O)C1CC(C)=C(C)C(=O)O1` (stereo partly drawn) was tested. Which growth did it give?
The growth was -29.3% (active).

Which growth does the source give for `Cc1ccc(-c2cc3nc(-c4ccccc4)nc(C(Cl)Cl)n3n2)cc1` here?
The growth was -87.6% (active).

How did the growth turn out when `CCN(CC)c1ccc(N=O)cc1` was run?
The growth was 37.9% (inactive).

Which growth does the source give for `Oc1ccccc1/C=N/NC(=S)NC1CC2C=CC1C2` (stereo not drawn) here?
The growth was 42.9% (inactive).

How did the growth turn out when `CCCCCCCCCCCC(=O)NCCC[N+](C)(C)CC(=O)[O-]` was run?
The growth was 89.9% (inactive).

How did the growth turn out when `Cc1ccc(C(=O)C2=Cc3cc4ccccc4n3Cc3cnnn32)cc1` was run?
Its growth is 94.1% (inactive).

`O=[N+]([O-])c1cccc(-c2nc3sccn3c2-c2ccnc(NCCCNS(=O)(=O)c3ccc(Cl)cc3)n2)c1` was tested. Which growth did it give?
Its growth is 53.3% (inactive).

`CCCCCCCCCCCCNC(=O)[C@H]1CSC(c2cc(Br)cs2)N1` (stereo partly drawn) was tested. Which growth did it give?
Its growth is -82% (active).

`NC(=O)CCCN1C/C(=C\c2ccccc2)C(=O)c2ccccc21` was tested. Which growth did it give?
Its growth is 101% (inactive).

For `CCCCCCCCC(C)OC(=O)c1nn(C(C)=O)c2ccccc12` (stereo not drawn), which growth is on record?
The growth was 97% (inactive).

With `O=C(CSC1CCc2ccccc21)N/N=C/c1ccccc1O` (stereo not drawn) as the compound, how does the growth read?
The growth was 31.5% (inactive).

How did the growth turn out when `C=C1c2nc3ccccc3n2C=C(c2ccc(Cl)cc2)N1Cc1ccccc1` was run?
The growth was 63% (inactive).

For `COc1ccc2[nH]c(C(=O)OCc3ccc4c(Cl)cc(Cl)c(O)c4n3)cc2c1`, which growth is on record?
Its growth is -92.3% (active).

With `C=C[C@@H]1C[C@@H]2Cc3cc(F)ccc3N1O2` as the compound, how does the growth read?
The growth was 112% (inactive).

For `C=CCSc1n[nH]c(-c2cccs2)n1`, which growth is on record?
The growth was 98.6% (inactive).

Which growth does the source give for `NC(=N\N=C/c1ccc(O)cc1)/C(N)=N\N=C/c1ccc(O)cc1` here?
The growth was 62.2% (inactive).

For `C=C[C@@H]1C[C@H](O)Cc2cc(F)ccc2N1`, which growth is on record?
Its growth is 103% (inactive).

Which growth does the source give for `COc1ccc(-c2cnoc2-c2ccc(OC)cc2O)cc1` here?
The growth was 16.5% (inactive).

`CN(C)c1oc(C2OC2c2ccccc2)nc1C#N` (stereo not drawn) was tested. Which growth did it give?
The growth was 90.2% (inactive).

How did the growth turn out when `ClC(Cl)c1nc(-c2cccnc2)n2nc(-c3ccccc3)cc2n1` was run?
The growth was 0.678% (active).

With `COc1cc(-c2nn(-c3cccc(NC(=O)Nc4cccc(C(F)(F)F)c4)c3)cc2-c2ccncc2)ccc1Cl` as the compound, how does the growth read?
Its growth is 0.0611% (active).

`CCN(CC)CCOc1ccc(/C(=C(/C)c2ccccc2)c2ccc(OC(C)=O)cc2)cc1` was tested. Which growth did it give?
Its growth is 79% (inactive).

`O=C(/C=C/c1cc(-c2ccc3c(c2)OCO3)n[nH]1)c1ccc2c(c1)OCO2` was tested. Which growth did it give?
The growth was 92.7% (inactive).

With `S=C(S)NCCc1c[nH]c2ccccc12` as the compound, how does the growth read?
The growth was 96.1% (inactive).

With `c1ccc(Nc2nc(Nc3ccccc3)nc(Nc3ccccc3)n2)cc1` as the compound, how does the growth read?
Its growth is 82% (inactive).

With `C=C1CCC2C3(C)COC(c4c(OC)cccc4OC)OC3CCC2(C)C1C/C=C1/C(=O)OCC1O` (stereo not drawn) as the compound, how does the growth read?
Its growth is 1.8% (active).

How did the growth turn out when `Cc1cc(N/N=C/c2nc(-c3ccccc3)oc2C)c2cc(Cl)ccc2n1` was run?
The growth was -94.2% (active).

For `Nc1cccc(-c2nc3sccn3c2-c2ccnc(NCCCNS(=O)(=O)c3cccc4ccccc34)n2)c1`, which growth is on record?
The growth was 36.1% (inactive).

How did the growth turn out when `CCOC(=O)c1c(NS(=O)(=O)c2ccc(C)cc2)sc2c1CCC1(C2)OCCO1` was run?
The growth was 95.9% (inactive).

`COc1ccc(Nc2ncccc2C(=O)NCc2cn(Cc3cccc(Oc4ccccc4)c3)nn2)cc1` was tested. Which growth did it give?
The growth was 23.3% (inactive).
